# Measured values reported in PubChem BioAssay (Tox21).
# Unmarked numbers belong to inactive results. Results filed as inconclusive are left out. A call without a number means that no potency is given here. Activity calls are given as the source filed them. Unless noted, calls come from the whole dose curve; as a rule, active = well fitted curve in the direction sought with a large enough effect in the repeat runs; inconclusive = weak or mixed curves; inactive = no such curve, though single readings can be large; an effect the other way counts as inactive or inconclusive.
# What was measured:
# [1] = qHTS assay for small molecules that induce genotoxicity in human embryonic kidney cells expressing luciferase-tagged ATAD5 (AID 651632); note: nearly all actives have a fitted effect of over 15% in size
# Procedure, shortened: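 Quantitative HTS in HEK293T expressing luciferase-tagged ATAD5, whose levels rise upon DNA damage. Exposure ran 16 hr at 37C and 5% CO2, with luminescence read 30 min after Amplite addition at room temperature.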
# [2] = qHTS assay for small molecule agonists of the p53 signaling pathway - cell viability (AID 651633; calls by dose curve;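 note: p53RE-bla HCT reporter cells with a stable beta-lactamase p53 reporter; series mostly up to about 83 µM; nearly all actives have a fitted effect of over 30% in size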)
# Procedure, shortened: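 p53RE-bla cells were treated with compound for 16 hours at 37 C. Cytotoxicity was then measured as CellTiter-Glo luminescence after 30 min at room temperature.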
# [3] = qHTS assay for small molecule disruptors of the mitochondrial membrane potential - cell viability (AID 720634; calls by dose curve;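 note: human HepG2 liver cancer cells; series mostly up to about 83 µM; nearly all actives have a fitted effect of over 20% in size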)
# Procedure, shortened: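 ATP-based luminescent viability readout (CellTiter-Glo, 30 min, room temperature) in HepG2 cells multiplexed with the m-MPI membrane potential dye; compound exposure lasted 1 hr at 37 C.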
# [4] = qHTS assay for small molecule disruptors of the mitochondrial membrane potential (AID 720635); note: potency is the fitted concentration of half-maximal effect
# Procedure, shortened: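 HepG2 cells exposed to compound 1 hr at 37C, then Mito-MPS dye 30 min. Ratio read of aggregate (540/590 nm) versus monomer (490/535 nm) fluorescence.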
# [5] = qHTS assay to test for compound auto fluorescence at 590 nm (red) in HepG2 cells (AID 720674)
# Procedure, shortened: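 Fluorescence at 590 nm emission following 540 nm excitation was recorded from HepG2 wells one hour after compound transfer, with DMSO-only wells as vehicle and Rose Bengal sodium equivalency as the scale.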
# [6] = qHTS assay to test for compound auto fluorescence at 535 nm (green) in HepG2 cells (AID 720675)
# [7] = qHTS assay to test for compound auto fluorescence at 460 nm (blue) in HEK293 cells (AID 720678)
# Procedure, shortened: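 HEK293, 2,000 cells/well, 10% dialyzed FBS; attach 4-5 hr 37C; pin compound or DMSO; o/n 37C/5% CO2; fluorescence 405/460 nm; triamterene-equivalent units.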
# [8] = qHTS assay to test for compound auto fluorescence at 590 nm (red) in HEK293 cells (AID 720679)
# Procedure, shortened: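 Intensity at 540nm excitation and 590nm emission is reported as Rose Bengal sodium-equivalent autofluorescence. Measurements followed overnight exposure (37C, 5% CO2) of HEK293 cells, 2,000 per well, to 23 nL compound.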
# [9] = qHTS assay to test for compound auto fluorescence at 535 nm (green) in HEK293 cells (AID 720680)
# [10] = qHTS assay to test for compound auto fluorescence at 460 nm (blue) in HEK293 cell free culture (AID 720681)
# Procedure, shortened: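 Compounds were added to cell-free DMEM with 10% FBS and fluorescence read directly. The blue channel used 405 nm excitation and 460 nm emission, with triamterene as the reference fluorophore.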
# [11] = qHTS assay to test for compound auto fluorescence at 535 nm (green) in HEK293 cell free culture (AID 720682)
# Procedure, shortened: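 Cell-free medium (DMEM, 10% FBS) receives compound or DMSO by pintool. Plate read directly at Ex 485/Em 535 nm. Signal converted to fluorescein equivalency.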
# [12] = qHTS assay to test for compound auto fluorescence at 590 nm (red) in HEK293 cell free culture (AID 720683)
# Procedure, shortened: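 Cell-free wells of DMEM with 10% FBS received compound, and intrinsic fluorescence was read at excitation/emission 540/590 nm. Values expressed as equivalence to Rose Bengal sodium.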
# [13] = qHTS assay to test for compound auto fluorescence at 590 nm (red) in HepG2 cell free culture (AID 720684)
# Procedure, shortened: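 Auto fluorescence equivalency versus Rose Bengal sodium, red channel Ex/Em 540/590 nm; compounds in cell-free MEM/10% FBS; DMSO vehicle control.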
# [14] = qHTS assay to test for compound auto fluorescence at 460 nm (blue) in HepG2 cell free culture (AID 720685)
# Procedure, shortened: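 Cell-free plates of MEM plus 10% FBS received 23 nL compound or DMSO vehicle; blue-channel (405/460 nm) intensity scored against triamterene as reference fluorophore.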
# [15] = qHTS assay to test for compound auto fluorescence at 535 nm (green) in HepG2 cell free culture (AID 720686)
# [16] = qHTS assay to test for compound auto fluorescence at 460 nm (blue) in HepG2 cells (AID 720687)
# Procedure, shortened: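 HepG2 cells in MEM with 10% FBS, attached overnight at 37 C, were exposed to compound or DMSO for 1 hr at 37 C, 5% CO2. Blue fluorescence was read at 405/460 nm, with triamterene as reference fluorophore.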
# [17] = target: Glucocorticoid receptor (Homo sapiens) (UniProt P04150); test: qHTS assay to identify small molecule agonists of the glucocorticoid receptor (GR) signaling pathway (AID 720691; active = well fitted activation curve with a large enough effect in the signal ratio in the repeat runs, not every such curve was filed as active; the % refers to the signal ratio)
# Procedure, shortened: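 Cells: GR-bla HeLa, endogenous GR with stably integrated GRE-beta-lactamase reporter. Treatment 18 h, 37 C, compounds delivered in DMSO. Detection via LiveBLAzer B/G FRET substrate, 2 h RT, fluorescence intensity.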
# [18] = target: Glucocorticoid receptor (Homo sapiens) (UniProt P04150); test: qHTS assay to identify small molecule antagonists of the glucocorticoid receptor (GR) signaling pathway (AID 720692; active = well fitted inhibition curve with a large enough effect in the signal ratio in the repeat runs, not every such curve was filed as active; the % refers to the signal ratio)
# Procedure, shortened: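 Quantitative HTS in antagonist format: HeLa cells expressing endogenous GR and a stably integrated GRE-bla reporter, stimulated with 5 nM dexamethasone (final) alongside test compounds for 18 h.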
# [19] = qHTS assay for small molecules that induce genotoxicity in human embryonic kidney cells expressing luciferase-tagged ATAD5 - cell viability (AID 651634; calls by dose curve; note: nearly all actives have a fitted effect of over 25% in size)
# Procedure, shortened: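 After 15.5 hr incubation with compound at 37C, 5% CO2, HEK293T ATAD5-luciferase cells received CellTiter-Fluor reagent; fluorescence intensity was quantified following 30 min at 37C.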
# Glucocorticoid receptor (Homo sapiens), sequence (P04150 whole entry, looked up): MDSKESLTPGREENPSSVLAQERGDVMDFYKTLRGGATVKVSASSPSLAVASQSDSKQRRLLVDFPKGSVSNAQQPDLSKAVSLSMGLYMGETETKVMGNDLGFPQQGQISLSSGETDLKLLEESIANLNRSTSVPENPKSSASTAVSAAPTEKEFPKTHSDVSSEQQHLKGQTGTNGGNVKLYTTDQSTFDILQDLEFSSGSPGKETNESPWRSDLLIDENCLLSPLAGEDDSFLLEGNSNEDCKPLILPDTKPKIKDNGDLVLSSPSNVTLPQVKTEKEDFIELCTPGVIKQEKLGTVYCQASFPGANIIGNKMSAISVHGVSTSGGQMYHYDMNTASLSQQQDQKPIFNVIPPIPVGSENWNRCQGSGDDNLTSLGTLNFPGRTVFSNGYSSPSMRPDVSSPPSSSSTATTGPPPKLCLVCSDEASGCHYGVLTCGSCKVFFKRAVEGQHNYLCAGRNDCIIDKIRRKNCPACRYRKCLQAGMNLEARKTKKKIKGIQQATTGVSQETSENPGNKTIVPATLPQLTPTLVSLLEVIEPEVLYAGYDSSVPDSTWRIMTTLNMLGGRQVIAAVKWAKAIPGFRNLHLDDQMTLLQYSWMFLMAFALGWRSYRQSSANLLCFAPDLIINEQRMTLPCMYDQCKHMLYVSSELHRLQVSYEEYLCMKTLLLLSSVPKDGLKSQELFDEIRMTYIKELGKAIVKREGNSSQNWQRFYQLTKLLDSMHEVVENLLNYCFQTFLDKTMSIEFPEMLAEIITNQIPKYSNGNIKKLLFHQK
smiles,measurement,setting,value
COc1ccc2c(c1OC)C(=O)O[C@@H]2[C@H]1c2c(cc3c(c2OC)OCO3)CCN1C,Potency,[1],inactive
same,outcome,[2],inactive
same,outcome,[3],inactive
same,Potency,[4],inactive
same,outcome,[5],inactive
same,outcome,[6],inactive
same,outcome,[7],inactive
same,outcome,[8],inactive
same,outcome,[9],inactive
same,outcome,[10],inactive
same,outcome,[11],inactive
same,outcome,[12],inactive
same,outcome,[13],inactive
same,outcome,[14],inactive
same,outcome,[15],inactive
same,outcome,[16],inactive
same,Potency,[17],inactive
same,outcome,[18],inactive
Nc1cccc(O)c1,Potency,[1],inactive
same,outcome,[2],inactive
same,outcome,[5],inactive
same,outcome,[6],inactive
same,outcome,[7],inactive
same,outcome,[8],inactive
same,outcome,[9],inactive
same,outcome,[10],inactive
same,outcome,[11],inactive
same,outcome,[12],inactive
same,outcome,[13],inactive
same,outcome,[14],inactive
same,outcome,[16],inactive
same,outcome,[18],inactive
O=C(CCN1CCN(CCO)CC1)N1c2ccccc2Sc2ccc(C(F)(F)F)cc21,outcome,[2],inactive
same,Potency,[19],inactive
same,outcome,[3],inactive
same,outcome,[5],inactive
same,outcome,[6],inactive
same,outcome,[8],inactive
same,outcome,[9],inactive
same,outcome,[10],inactive
same,outcome,[11],inactive
same,outcome,[12],inactive
same,outcome,[14],inactive
same,outcome,[15],inactive
same,outcome,[16],inactive
NNc1nnc(NN)c2ccccc12,outcome,[2],inactive
same,Potency,[19],inactive
same,outcome,[3],inactive
same,outcome,[5],inactive
same,outcome,[6],inactive
same,outcome,[7],inactive
same,outcome,[8],inactive
same,outcome,[9],inactive
same,outcome,[11],inactive
same,outcome,[12],inactive
same,outcome,[13],inactive
same,outcome,[14],inactive
same,outcome,[15],inactive
same,outcome,[16],inactive
CC(=O)Nc1ccc(S(=O)(=O)Cl)cc1,outcome,[2],inactive
same,Potency,[19],inactive
same,outcome,[3],inactive
same,outcome,[5],inactive
same,outcome,[6],inactive
same,outcome,[8],inactive
same,outcome,[9],inactive
same,outcome,[10],inactive
same,outcome,[11],inactive
same,outcome,[12],inactive
same,outcome,[14],inactive
same,outcome,[16],inactive
same,Potency,[17],inactive
same,outcome,[18],inactive
COc1ccc(OC)c(Cl)c1,Potency,[1],inactive
same,outcome,[2],inactive
same,Potency,[19],inactive
same,outcome,[3],inactive
same,outcome,[5],inactive
same,outcome,[6],inactive
same,outcome,[7],inactive
same,outcome,[9],inactive
same,outcome,[10],inactive
same,outcome,[11],inactive
same,outcome,[12],inactive
same,outcome,[13],inactive
same,outcome,[14],inactive
same,outcome,[15],inactive
same,outcome,[16],inactive
OC[C@H](Cc1cccc(O)c1)[C@H](CO)Cc1cccc(O)c1,Potency,[1],inactive
same,outcome,[2],inactive
same,Potency,[19],inactive
same,outcome,[3],inactive
same,outcome,[5],inactive
same,outcome,[6],inactive
same,outcome,[7],inactive
same,outcome,[9],inactive
same,outcome,[10],inactive
same,outcome,[12],inactive
same,outcome,[13],inactive
same,outcome,[14],inactive
same,outcome,[15],inactive
same,outcome,[16],inactive
same,Potency,[17],inactive
same,outcome,[18],inactive
COP(=O)(OC)OC(c1ccc(Cl)cc1)P(=O)(OC)OC (stereo not drawn),Potency,[1],inactive
same,Potency,[19],inactive
same,outcome,[3],inactive
same,outcome,[5],inactive
same,outcome,[6],inactive
same,outcome,[7],inactive
same,outcome,[9],inactive
same,outcome,[10],inactive
same,outcome,[12],inactive
same,outcome,[13],inactive
same,outcome,[14],inactive
same,outcome,[15],inactive
same,outcome,[16],inactive
same,Potency,[17],inactive
same,outcome,[18],inactive
CN(C)c1ccc(C=O)cc1,outcome,[2],inactive
same,Potency,[19],inactive
same,outcome,[3],inactive
same,outcome,[5],inactive
same,outcome,[6],inactive
same,outcome,[8],inactive
same,outcome,[9],inactive
same,outcome,[10],inactive
same,outcome,[12],inactive
same,outcome,[13],inactive
same,outcome,[14],inactive
same,outcome,[15],inactive
same,outcome,[16],inactive
same,Potency,[17],inactive
same,outcome,[18],inactive
CC(C)(C)OC(=O)c1ccc(O)cc1,Potency,[1],inactive
same,outcome,[2],inactive
same,Potency,[19],inactive
same,Potency,[4],21.7 µM (active)
same,outcome,[5],inactive
same,outcome,[6],inactive
same,outcome,[8],inactive
same,outcome,[9],inactive
same,outcome,[11],inactive
same,outcome,[12],inactive
same,outcome,[13],inactive
same,outcome,[14],inactive
same,outcome,[15],inactive
same,outcome,[16],inactive
same,Potency,[17],inactive
CCCCCCCCCCl,Potency,[1],inactive
same,Potency,[19],inactive
same,outcome,[3],inactive
same,Potency,[4],inactive
same,outcome,[5],inactive
same,outcome,[6],inactive
same,outcome,[7],inactive
same,outcome,[8],inactive
same,outcome,[9],inactive
same,outcome,[10],inactive
same,outcome,[11],inactive
same,outcome,[12],inactive
same,outcome,[13],inactive
same,outcome,[14],inactive
same,outcome,[15],inactive
same,outcome,[16],inactive
CC(C)OC(=O)CCCCC(=O)OC(C)C,Potency,[1],inactive
same,outcome,[2],inactive
same,Potency,[19],inactive
same,outcome,[3],inactive
same,outcome,[5],inactive
same,outcome,[6],inactive
same,outcome,[8],inactive
same,outcome,[9],inactive
same,outcome,[10],inactive
same,outcome,[11],inactive
same,outcome,[12],inactive
same,outcome,[14],inactive
same,outcome,[15],inactive
same,outcome,[16],inactive
same,Potency,[17],inactive
COc1ccc2c(c1)C(=O)N(CCc1ccc(S(=O)(=O)NC(=O)NC3CCCCC3)cc1)C(=O)C2(C)C,outcome,[2],inactive
same,Potency,[19],inactive
same,outcome,[3],inactive
same,"fluorescence, relative to Rose Bengal",[5],0.0268% [at 18.6 µM]
same,"fluorescence, % of fluorescein control",[6],-0.152% [at 18.6 µM]
same,"fluorescence, % of triamterene",[7],0.056% [at 18.6 µM]
same,"fluorescence, % of fluorescent control",[8],-0.014% [at 18.6 µM]
same,"fluorescence, % of fluorescein",[9],0.0317% [at 18.6 µM]
same,"fluorescence, % of fluorescent control",[10],0.0227% [at 18.6 µM]
same,activity change,[11],0.0882% [at 18.6 µM]
same,"fluorescence, % of fluorescent control",[12],-0.0169% [at 18.6 µM]
same,"fluorescence, % of Rose Bengal",[13],-0.0384% [at 18.6 µM]
same,"fluorescence, % of fluorescent control",[14],-0.0823% [at 18.6 µM]
same,"fluorescence, % of fluorescein control",[15],-0.167% [at 18.6 µM]
same,"fluorescence, % of fluorescent control",[16],-0.0057% [at 18.6 µM]
same,Potency,[17],inactive
same,outcome,[18],inactive
CCCCCCCCSCC,Potency,[1],inactive
same,outcome,[2],inactive
same,Potency,[19],inactive
same,outcome,[3],inactive
same,outcome,[5],inactive
same,outcome,[6],inactive
same,outcome,[8],inactive
same,outcome,[9],inactive
same,outcome,[10],inactive
same,outcome,[11],inactive
same,outcome,[12],inactive
same,outcome,[13],inactive
same,outcome,[14],inactive
same,outcome,[15],inactive
same,outcome,[16],inactive
same,Potency,[17],inactive
